Only some compounds are listed: those with a hit (about 1.8% of all), similar ones and a draw of the others.
IkB signaling – inhibitors of IkB signaling in ABC-DLBCL cells | ABC-DLBCL IkBa-CBG/CBR dual luciferase ratio, 4 h; response scale: scaled: untreated 0%, proteasome inhibitor 100% | Potency, µM (highest dose often 57.1 µM), inactives show at the highest dose IkBa stabilization activation | hit rate 0.04% among 110,000; active means well fitted curve in the direction sought with a large enough effect in the signal ratio, not every such curve was filed as active; inconclusive means small, poorly fitted or top-dose-only effect, or a change in a side signal; the % refers to the signal ratio;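 further: the direction sought is a rising ratio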
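In this assay, an IκBα–CBG68 fusion accumulates when IKK-driven degradation is blocked; native CBR normalizes for cell number. OCI-Ly3 cells were treated 4 h with compound and doxycycline, then green and red light read after Chroma-Glo addition.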
p53ts 39C kill – cytotoxicity in p53ts cells at nonpermissive temperature | H1299-p53A138V viability at 39C, ATP luminescence, 24 h | Potency, µM (doses to about 46.1 µM), inactives show at the top dose activity change, negative = cell killing, usual class: cytotoxic | hit rate 1.5% among 130,000 | AID 902; further: on the % scale 0 is the no-effect control and ±100 the full control effect; nearly all actives have a fitted effect of over 55% in size
p53ts 32C kill – cytotoxicity in p53ts cells at permissive temperature | H1299-p53A138V at 32C, ATP luminescence viability, 24 h | Potency, µM (top dose mostly 46.1 µM), for the others: at the highest dose activity change, negative = cytotoxicity, usual class: cytotoxic | hit rate 0.93% among 130,000 | AID 924;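 further: 0% = DMSO and -100% = full killing by reference compound; nearly all actives have a fitted effect of over 55% in size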
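H1299-p53 A138V cells (temperature-sensitive p53) exposed 24 h to up to 46 uM compound at 32C, where p53 is wild-type in conformation. Viability read as ATP luminescence and normalised to DMSO and 100 uM tamoxifen. AC50 fitted with the Hill equation.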
Peg3 imprint – inducers of genomic imprint erasure in mouse ES cells | mouse ES Peg3-LacZ reporter, beta-gal luminescence, 40 h | Potency, µM (top dose mostly 60.7 µM), inactives show at the top dose activity change, positive = activation, actives largely listed as activators | hit rate 0.02% among 110,000
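Imprint erasure is scored as LacZ activity from the silenced maternal Peg3 allele in feeder-free female ES cells cultured 40 h with LIF. Luminescence is normalized to in-plate negative controls and fitted to the Hill equation.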
Starred values were filed as active, the others as inactive; ! = a repeat was not active; [ ] = dose if it differs, or a comment. Unless noted, the call rests on the fitted dose curve; in most records, active means well fitted curve in the direction sought with a large enough effect; inconclusive means small, poorly fitted or top-dose-only effect, or another doubt; inactive means no such curve, though single readings can be large; an effect the other way counts as inactive or inconclusive. Potency means the concentration at half of the fitted maximal effect.

Cc1cc(N2CCN(C)CC2)nc2ccc(NC(=O)Nc3ccccc3Cl)cc12 was read as IkB signaling inconclusive, p53ts 39C kill 13µM*, p53ts 32C kill 10µM* and Peg3 imprint -9%[10.9 µM].
Screening Oc1c(I)cc(I)c2cccnc12 returned p53ts 39C kill 7.9µM*, p53ts 32C kill inconclusive and Peg3 imprint -34%.
`Cc1ccc(CSc2nc3cccnc3n2Cc2ccc(C(=O)NC3CCCCC3)cc2)cc1` gave p53ts 32C kill 11µM*.
For COc1ccc(-c2noc(-c3cccnc3NCc3ccco3)n2)cc1 the results were IkB signaling -1%, p53ts 39C kill 16%, p53ts 32C kill 9% and Peg3 imprint -12%[10.9 µM].
For COCCOC(=O)c1[nH]c2c(c1C)C(=O)C(C(=O)OC)C(C)C2 (stereo not drawn) the results were IkB signaling -1%, p53ts 39C kill 10µM*, p53ts 32C kill 16µM* and Peg3 imprint -34%.
O=C(NCCc1ccccc1)c1cc2sccc2n1Cc1ccc(F)cc1 was read as IkB signaling 1%, p53ts 39C kill 11%, p53ts 32C kill 2% and Peg3 imprint -12%[10.9 µM].
For CC/C(=C(\c1ccccc1)c1ccc(OCCN(C)C)cc1)c1ccccc1 the results were IkB signaling inconclusive, p53ts 39C kill 32µM*!, p53ts 32C kill 32µM*! and Peg3 imprint -15%.
Screening CN1C(=O)c2ccccc2Sc2ccc(NC(=O)c3ccc(C#N)cc3)cc21 returned IkB signaling inconclusive, p53ts 39C kill inconclusive, p53ts 32C kill 12% and Peg3 imprint 17%[10.9 µM].
`O=C(NC1CC1)c1ccc(Cn2c(SCc3ccccc3F)nc3cccnc32)cc1` gave p53ts 32C kill 16µM*.
Screening O=C(CCc1ccc(O)cc1)c1c(O)cc(O)cc1O[C@@H]1O[C@@H](CO)[C@@H](O)[C@@H](O)[C@H]1O returned IkB signaling 0%[11.4 µM].
`O=C(Nc1sc2c(c1C(=O)O)CCCCC2)c1ccco1` gave IkB signaling inconclusive, p53ts 39C kill 13µM*, p53ts 32C kill 13µM* and Peg3 imprint -94%.
For COc1ccc(-c2cc(C(=O)N/N=C\c3cc(OC)c(OC)c(OC)c3)[nH]n2)cc1 the results were p53ts 39C kill -23% and p53ts 32C kill -24%.
Screening CCCCN1C(=O)CN(C2CCCCCC2)C(=O)C1c1ccc(OC(C)C)c(OC)c1 (stereo not drawn) returned IkB signaling 1%, p53ts 39C kill -14%, p53ts 32C kill 4% and Peg3 imprint -14%[10.9 µM].
Screening c1ccc2nc(-c3nc4ccccc4o3)ccc2c1 returned IkB signaling inconclusive, p53ts 39C kill 5µM*, p53ts 32C kill 5µM* and Peg3 imprint -91%.
`Cc1ccc(S(=O)(=O)c2c(C)nn(C(C)(C)C)c2OC(=O)c2ccc(Br)o2)cc1` gave IkB signaling inconclusive, p53ts 39C kill -21%, p53ts 32C kill 10µM* and Peg3 imprint -25%.
Screening COC(=O)/C=C/S(=O)(=O)c1ccc(NC(C)=O)cc1 returned IkB signaling inconclusive, p53ts 39C kill inconclusive, p53ts 32C kill inconclusive and Peg3 imprint -34%.
Screening COc1cccc(NC(=O)Nc2cc(-c3cn4cccnc4n3)ccc2OC)c1 returned IkB signaling inconclusive, p53ts 39C kill 10µM*, p53ts 32C kill 10µM* and Peg3 imprint -12%[10.9 µM].
Screening O=c1nc2n(c3c1oc1ccccc13)Cc1ccccc1-2 returned IkB signaling 0%, p53ts 39C kill 14%, p53ts 32C kill 10% and Peg3 imprint -2%.
O=C(OCC(=O)N1CCCCCC1)c1n[nH]c(=O)c2ccccc12 was read as IkB signaling 0%, p53ts 39C kill -2%, p53ts 32C kill -3% and Peg3 imprint -14%.
COc1cc(-c2ccc(N=Nc3ccc4c(S(=O)(=O)O)cc(S(=O)(=O)O)c(N)c4c3O)c(OC)c2)ccc1N=Nc1ccc2c(S(=O)(=O)O)cc(S(=O)(=O)O)c(N)c2c1O was read as IkB signaling inconclusive, p53ts 39C kill 10µM*!, p53ts 32C kill inconclusive and Peg3 imprint -43%.
`COc1ccc(O)c(C(=O)CC(=O)c2ccc(F)cc2)c1` gave IkB signaling inconclusive, p53ts 39C kill 6.3µM*, p53ts 32C kill 6.3µM* and Peg3 imprint -92%.
`CCOC(=O)c1ccc(NC(=O)c2c(NCc3cc(OC)c(OC)cc3OC)sc3c2CCCC3)cc1` gave IkB signaling inconclusive, p53ts 39C kill 6%, p53ts 32C kill 11% and Peg3 imprint -8%[10.9 µM].
For Cc1cc(C)n(CCc2nc3c4ccccc4nc(N4CCN(c5cccc(C)c5C)CC4)n3n2)n1 the results were IkB signaling inconclusive, p53ts 39C kill -5%, p53ts 32C kill 4% and Peg3 imprint 13%[10.9 µM].
For CCC(C)S(=O)(=O)c1oc(-c2cccs2)nc1S(=O)(=O)c1ccccc1 (stereo not drawn) the results were IkB signaling inconclusive, p53ts 39C kill 1µM*, p53ts 32C kill 6.3µM* and Peg3 imprint -38%[10.9 µM].
For Cc1ccc(CSc2nc3cccnc3n2Cc2ccc(C(=O)NCCc3cccs3)cc2)cc1 the results were p53ts 32C kill 5µM*.
CCCOc1ccccc1C(=O)N1CCCCC1CCN1CCCCC1 (stereo not drawn) was read as IkB signaling 1%, p53ts 39C kill 22µM*, p53ts 32C kill -3% and Peg3 imprint -10%[10.9 µM].
`CC(=O)Nc1cccc(C(=O)NCc2ccc3c(c2)CCN3C(=O)c2ccc(F)cc2)c1` gave IkB signaling 7%, p53ts 39C kill -13%, p53ts 32C kill 1% and Peg3 imprint -11%[10.9 µM].
c1ccc(C(c2cccc3c2ccc2ccccc23)[C@H](c2ccccc2)c2cccc3c2ccc2ccccc23)cc1 (stereo partly drawn) was read as Peg3 imprint -4%[10.9 µM].
For CSc1ccc(/C=C/c2nc3ccccc3n2S(=O)(=O)c2ccc(F)c(C)c2)cc1 the results were IkB signaling inconclusive, p53ts 39C kill 4µM*, p53ts 32C kill 7.9µM* and Peg3 imprint -26%[10.9 µM].
`COC(=O)c1ccc2c(=O)n(CCCCCC(=O)NCc3ccc(Cl)cc3)c(=O)[nH]c2c1` gave IkB signaling -2%, p53ts 39C kill -5%, p53ts 32C kill 10% and Peg3 imprint 14%[10.9 µM].
For Cc1ccc(-c2cc(-c3ccccc3)no2)c(O)c1 the results were p53ts 39C kill 5µM*.
`CCOc1ccc(-c2oc3cc(Cl)ccc3c(=O)c2O)cc1OC` gave IkB signaling -5%, p53ts 39C kill 7.9µM*, p53ts 32C kill -15% and Peg3 imprint 6%[10.9 µM].
